Shown are actives, neighbours in structure and some others; about 3.1% of the full set was active somewhere.
Wnt bcat act: activates Wnt/beta-catenin signaling in a reporter cell assay; activator, plate reader; activation, % at 9.35 µM; 1.2% of 300,000 active; in the data active means activation above about 30%, passing the limit was not always enough; inconclusive means no clear call, values can overlap the other calls;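 further: 0% = neutral control wells and 100% = positive control wells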
MITF act: MITF TRPM1 promoter activation in melanoma cells; SK-MEL-5 TRPM1-promoter luciferase, 24 h; % of positive control, neutral wells = 0; activation, % at 12.5 µM; 0.75% of 300,000 active; AID 588334;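 active means mean activation of at least 80% with every replicate also reaching 80%; inconclusive means mean reaches 80% but some replicate falls short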;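 further: 0% = neutral control wells and 100% = parthenolide positive control wells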
C2C12 statin: suppressors of simvastatin-induced myotoxicity in C2C12 myotubes. rescue of ATP level, % at 7.49 µM. 0.78% of 330,000 active. ATP luminescence, 48 h; scaled: DMSO 0, geranylgeraniol control 100;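 active means mean ATP rescue above about 67%, or every replicate alone reaching that limit, limit read from the data, passing the limit was not always enough; inconclusive means no clear call, values can overlap the other calls; inactive means mean under the limit and some replicate under it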;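 further: myotubes were challenged with 10 µM simvastatin during compound exposure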
esBAF inh: blocks esBAF chromatin remodeling in mouse ES cells; Bmi1-luciferase knock-in reporter, 24 h; 100% = twice the neutral-well signal; reporter increase, % at 12.5 µM; 2% of 350,000 active; AID 602393; in the data active means activation above about 40%; inconclusive means no clear call, values can overlap the other calls;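 further: 0% = median of the plate's neutral control wells and 100% = double that signal; a rise in the Bmi1 reporter signal indicates esBAF inhibition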
Rtt109 HAT inh: C. albicans Rtt109 histone acetyltransferase inhibition; Q5AAJ8; purified Rtt109/Vps75, ThioGlo CoA-SH fluorescence, 4 h; 0.16% of 330,000 active; AID 540336; inhibition, % at 34.9 µM;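 active means inhibition of at least 50% in every replicate; inconclusive means best replicate reaches 50% inhibition but some replicates fall short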
Target sequence (Q5AAJ8 whole entry, looked up): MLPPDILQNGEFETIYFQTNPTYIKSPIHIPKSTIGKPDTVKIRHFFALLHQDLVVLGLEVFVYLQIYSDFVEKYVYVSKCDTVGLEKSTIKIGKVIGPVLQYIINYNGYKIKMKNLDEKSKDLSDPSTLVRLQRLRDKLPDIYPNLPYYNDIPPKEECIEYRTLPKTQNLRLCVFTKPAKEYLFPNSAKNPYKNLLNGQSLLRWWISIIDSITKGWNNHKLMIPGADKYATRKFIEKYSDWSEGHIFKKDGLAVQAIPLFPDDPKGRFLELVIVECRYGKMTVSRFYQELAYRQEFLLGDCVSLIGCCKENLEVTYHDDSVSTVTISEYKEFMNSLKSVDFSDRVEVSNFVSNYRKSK
An asterisk follows results filed as active; u = inconclusive; x = no result shown.

SMILES | Wnt bcat act | MITF act | C2C12 statin | esBAF inh | Rtt109 HAT inh
CN(C)c1ccc(-c2c(-c3ccc4c(c3)OCO4)noc2-c2ccsc2)cn1 | x | 36 | 17 | 25 | -2
COc1cc2c(c(O)c1OC)-c1c(cc(OC)c(OC)c1OC)C[C@@H](C)[C@@H](C)C2 | -2 | -3 | 13 | -3 | -4
Cc1ccc(CN2CCC(C(=O)NCCC(C)C)CC2)o1 | 0 | -13 | 109* | 5 | -1
O=C(CCc1ccccc1)Nc1ccc2ccccc2n1 | 56* | 100* | x | x | 0
Cc1cccc(NC(=S)NC(=O)c2oc3ccccc3c2C)n1 | 24 | 72 | -24 | 49* | 3
CCC(=O)Nc1ccc2c(c1)C(=O)N(C)C[C@H](OC)[C@H](C)CN(Cc1cccnc1)[C@H](C)CO2 | x | x | 1 | -3 | x
COC(=O)[C@H](Cc1ccccc1)NC(=O)c1cc(COc2c(F)cccc2F)on1 | 18 | 46 | -5 | 52* | 10
CN1c2ccc(-c3cccc(F)c3)cc2[C@@H]2[C@@H](CCN2C(=O)c2ccccc2F)[C@H]1CO | x | x | 1 | -5 | x
CCOc1cc(/C=C2/C(=O)N(c3ccccc3)N=C2C)ccc1OC(=O)c1ccco1 | x | x | -4 | -16 | 3
COCCNC(=O)[C@@H]1[C@@H](CO)[C@@H]2Cn3c(ccc(C4=CCCCC4)c3=O)[C@H]1N2C(=O)C1CCC1 | x | x | 12 | -1 | x
COc1ccc(S(=O)(=O)Nc2ccc3c(c2)CC(=O)N([C@@H](C)CO)C[C@@H](C)[C@@H](CN(C)C(=O)Nc2ccc4c(c2)OCO4)O3)cc1 | x | x | -13 | -1 | x
COc1ccc(S(=O)(=O)N2Cc3ccccc3CC2C(=O)Nc2ccc3c(c2)OCO3)cc1 (stereo not given) | 4 | 41 | 10 | 59* | -4
Cc1nc(N)nc(N)c1-c1ccc(Cl)c(Cl)c1 | -4 | -27 | 0 | -47 | 4
CSc1ccccc1OCc1cc(C(=O)N(C)CC2COCCO2)no1 (stereo not given) | 25 | 27 | 0 | 25 | -3
CCCC#Cc1ccc2c(c1)O[C@@H](CN(C)C(=O)c1ccccn1)[C@H](C)CN([C@H](C)CO)S2(=O)=O | x | x | -5 | 1 | x
C[C@@H]1CCCCO[C@@H](CN(C)C(=O)Nc2ccc(C(F)(F)F)cc2)[C@H](C)CN([C@@H](C)CO)C(=O)c2cc(NC(=O)c3ccccc3)ccc2O1 | x | x | 76* | 1 | x
CCCNC(=O)C(=O)N/N=C/c1ccc(OCc2ccccc2)cc1 | 3 | 24 | -3 | -1 | 16
C=CCS/C(=N\n1cnc2ccccc2c1=O)N(CC)CC | x | -11 | x | x | 5
CC(C)COC(=O)N(C)c1ccc(C(O)(C(F)(F)F)C(F)(F)F)cc1 | 0 | 26 | x | 45* | 7
O=C(NC(=S)NCCO)c1sc2ccccc2c1Cl | 42* | 45 | 2 | 53* | -10
Cc1ccc2cc(CCNC(=O)c3ccco3)c(=O)[nH]c2c1C | u | 104* | 5 | -29 | 6
CCOc1cc(C(=O)N(C)Cc2cc3ccccc3[nH]c2=O)cc(OCC)c1OCC | -3 | x | 98* | -2 | -10
Cc1cccc(C(=O)Nc2sc3c(c2C#N)CCCCC3)c1 | x | 89* | -20 | -1 | 14
Cc1c(C(=O)Nc2ccccc2F)sc2ncn(CC(=O)N3CCOCC3)c(=O)c12 | -2 | 1 | -16 | 42* | -2
Cc1ccc2[nH]c(=O)c(CN(CCCN3CCOCC3)C(=O)NC3CCCCC3)cc2c1 | x | 13 | -5 | -5 | 1
SMILES | Wnt bcat act | MITF act | C2C12 statin | esBAF inh | Rtt109 HAT inh
CCOC(=O)/C=C(\C)Nc1cc(C)nn1-c1ccccc1 | -5 | 5 | 127* | -4 | -7
Fc1ccccc1/C=N/Nc1ncnc2ccccc12 | 20 | 16 | x | x | 11
COc1ccc(O)c(C(=O)CC(=O)c2cccnc2)c1 | 34* | 62 | -6 | 20 | 5
COc1ccc(NC(=O)CC2C(=O)N(C)C(=S)N2Cc2ccc3c(c2)OCO3)cc1 (stereo not given) | 35* | 3 | -6 | -1 | 10
Cc1noc(C)c1S(=O)(=O)Nc1ccc2c(c1)C(=O)N([C@H](C)CO)C[C@@H](C)[C@@H](CN(C)S(=O)(=O)c1ccc(Cl)cc1)OCCCC[C@H](C)O2 | x | x | 101* | 13 | x
C[C@@H]1CN([C@@H](C)CO)C(=O)c2cc(NC(=O)Cc3ccccc3)ccc2O[C@H]1CN(C)C(=O)Nc1ccc2c(c1)OCO2 | x | x | -23 | -2 | x
Cc1ccc(N=Cc2sc(O)c3ccccc23)c(C)c1 | 0 | x | 2 | 74* | 3
Cc1noc(C)c1NC(=O)Nc1ccc2c(c1)C(=O)N([C@@H](C)CO)C[C@@H](C)[C@@H](CN(C)S(=O)(=O)c1ccccc1)O2 | x | x | x | -4 | x
COc1cc2cnc(-c3ccccc3F)cc2cc1OC | 4 | 8 | 9 | 21 | 16
Oc1c(-c2cc(-c3ccco3)[nH]n2)ccc2ccccc12 | x | 27 | -5 | 65* | -6
C[C@@H]1CN([C@H](C)CO)C(=O)Cc2cc(NS(=O)(=O)c3ccccc3)ccc2O[C@@H]1CN(C)C(=O)Nc1ccc2c(c1)OCO2 | x | x | 1 | 1 | x
CCS(=O)(=O)N1CCCCN2[C@@H](CO)[C@@H](c3ccc(-c4ccccc4F)cc3)[C@@H]2C1 | x | x | 0 | -3 | x
C[C@@H]1CN([C@H](C)CO)C(=O)Cc2cc(NC(=O)Cc3cn(C)c4ccccc34)ccc2O[C@@H]1CN(C)S(=O)(=O)c1cn(C)cn1 | x | x | 8 | 1 | x
COc1ccc(NC(=O)N(C)C[C@H]2Oc3c(NS(=O)(=O)c4ccccc4)cccc3C(=O)N([C@@H](C)CO)C[C@@H]2C)cc1 | x | x | -19 | 7 | x
Cc1cccc(-c2nnc(SCc3ccccc3)o2)c1 | 42* | 44 | 10 | 63* | -2
CCCCn1c(SCC2CCCCO2)nc2cc(S(N)(=O)=O)ccc21 (stereo not given) | 40* | 7 | x | x | 2
COc1ccc(NC(=O)C2=Cc3cccc(OC)c3OC2)cc1 | 44* | 52 | x | x | x
O=C1C(=Cc2ccco2)CCCC1=Cc1ccco1 | 3 | 53 | 2 | 57* | -2
CC(=O)Nc1nnc(COc2ccc(Cl)cc2)s1 | -1 | 100* | -3 | u | -4
CN(C(=O)c1cccc(COc2ccc(Cl)cc2Cl)c1)c1ccccc1 | x | 38 | 1 | 72* | -13
CCOC(=O)c1csc(NC(=O)c2ccccc2)n1 | u | x | 11 | 50* | -1
Cc1ccc(NCCC(=O)c2ccccc2)cc1Cl | 1 | 21 | x | 60* | 2
COCCCNC(=O)c1cccn2c(=O)c3cc4ccccc4cc3nc12 | x | 11 | 182* | -6 | 4
O=C1NCCN/C1=C\C(=O)c1ccc(Br)cc1 | 63* | x | x | x | x
CCOc1cccc(C(=O)NC(=S)Nc2cccc(C)c2)c1 | 22 | 31 | -37 | 42* | -2
SMILES | Wnt bcat act | MITF act | C2C12 statin | esBAF inh | Rtt109 HAT inh
Cc1ccc(S(=O)(=O)Nc2ccc3c(c2)C(=O)N([C@@H](C)CO)C[C@@H](C)[C@H](CN(C)S(=O)(=O)c2cccs2)O3)cc1 | x | x | 100* | 0 | x
Cc1cccc(NC(=S)NC2CCCC2)c1 | x | -12 | x | x | -5
C[C@@H]1CN([C@H](C)CO)C(=O)c2cccc(NS(C)(=O)=O)c2O[C@@H]1CN(C)S(=O)(=O)c1ccc(F)cc1 | x | x | x | -1 | x
CCN(CC)S(=O)(=O)c1ccc(C(=O)Nc2cc3oc4ccccc4c3cc2OC)cc1 | x | 5 | x | x | 1
O=C(NC1CCC1)[C@H]1[C@H](CO)[C@H]2Cn3c(ccc(-c4ccccc4)c3=O)[C@@H]1N2CC1CC1 | x | x | 21 | 3 | x
CCCN1[C@@H]2Cn3c(ccc(-c4ccc(F)cc4)c3=O)[C@H]1[C@@H](C(=O)NCCc1cn(C)cn1)[C@@H]2CO | x | x | 0 | -2 | x
CCCN(C)C[C@H]1OCCCC[C@H](C)Oc2ccc(NS(=O)(=O)c3cn(C)cn3)cc2C(=O)N([C@H](C)CO)C[C@H]1C | x | x | -9 | -3 | x
O=C(N/N=C/c1ccc(O)cc1)c1cc(-c2ccc3c(c2)OCO3)n[nH]1 | 0 | 6 | 3 | 23 | 10

High-throughput results from PubChem.
